High-throughput results: PubChem BioAssay, National Center for Advancing Translational Sciences (NCATS)
Hits are enriched below; roughly 3.6% of the tested compounds scored in any of these assays.
S16 viability – S16 Schwann cell cytotoxicity. S16 Pmp22-F2sN Schwann cells viability, CellTiter-Glo, 24 h. Potency, µM (highest dose often 57.5 µM), for the others: at the top dose activity change, negative = cytotoxicity, hits mostly cytotoxic. actives 0.48% (n = 43,000); further: potency means the concentration at half of the fitted maximal effect; on the % scale 0 is the no-effect control and ±100 the full control effect; nearly all actives have a fitted effect of over 65% in size
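Viability was measured by CellTiter-Glo luminescence (15 min, room temperature). This followed 24 h at 37 °C of compound exposure (23 nL pin transfer) in S16 Pmp22-F2sN Schwann cells, 500-1,000 per well.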
SKOV3 invasion – blocks SKOV3ip1 adhesion and invasion in omental model; SKOV3ip1-GFP adhesion/invasion on 3D omental model, fluorescence; Potency, µM (doses to about 45.8 µM), inactives show at the highest dose activity change, negative = inhibition, usual class: inhibitors; actives 0.1% (n = 46,000); AID 1963576;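 further: potency means the concentration at half of the fitted maximal effect; plate controls were DMSO wells for no effect and tomatine positive control wells for full effect; nearly all actives have a fitted effect of over 65% in size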
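A 3D layer of primary human omental fibroblasts, mesothelial cells, fibronectin and collagen I, grown 48 hr, received SKOV3ip1-GFP cells in serum-free medium plus compounds at 0.36-46 umol/L. After 2 hr RT and 16 hr 37 C, fixed adherent GFP cells were counted; normalized to DMSO and tomatine.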
PMP22 txn – PMP22 gene transcription modulation. Potency, µM (doses to about 57.5 µM), without a hit: top-dose activity change, negative = inhibition, hits mostly inhibitors. actives 2% (n = 43,000). AID 1508649. S16 Pmp22-F2sN Schwann cells, FLuc/NLuc coincidence luminescence, 24 h; active means clear falling dose curves in both reporters; inconclusive means both reporters move, but less clearly or upward; inactive means either reporter flat; the % is the NLuc reporter signal; further: potency means the concentration at half of the fitted maximal effect; on the % scale 0 is the no-effect control and ±100 the full control effect
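qHTS, 1536-well. Cells seeded, compounds added by pin tool, 24 h 37C. Nano-Glo reagent 1 (lysis/FLuc), 10 min RT, read; Stop&Glo, 10 min RT, read NLuc.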
mTORC1 inh – reduces mTORC1 signaling in Tsc2 and p53 null MEF cells. Tsc2-/- p53-/- MEF, phospho-rpS6 immunofluorescence/PI, 24 h. Potency, µM (highest dose often 38.3 µM), inactives show top-dose activity change, negative = inhibition, actives largely listed as inhibitors. actives 0.78% (n = 44,000). AID 493208;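 further: potency means the concentration at half of the fitted maximal effect; plate controls were DMSO for no effect and rapamycin for full effect; nearly all actives have a fitted effect of over 50% in size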
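Plate MEFs (Tsc2-/-, p53-/-, empty vector) in DMEM/10% FBS; after 24 h add compound, incubate 24 h at 37 degree Celsius; fix in PFA/TX-100, block, stain phospho-rpS6 and 10 uM PI; scan at 488 nm; report % positive cells.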
HTT prom inh – inhibitors of huntingtin promoter activity; actives 0.93% (n = 48,000); Potency, µM (doses to about 57.5 µM), inactives show at the top dose activity change, negative = inhibition, hits mostly inhibitors; AID 1508623; HEK293 HTT promoter firefly luciferase reporter, 24 h; further: potency means the concentration at half of the fitted maximal effect; nearly all actives have a fitted effect of over 50% in size
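Firefly luciferase readout (Dual-Glo, 10 min RT) after 24 h, 37 °C compound exposure (final up to 57.5 uM) of HEK293 reporter cells cultured 24 h beforehand; PTC124 at 50 uM final as control inhibitor; activity scaled vehicle 0%, zero RLU -100%.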
HTT-AS act – HTT-AS promoter activation. HEK293 HTT-AS promoter firefly luciferase reporter, 24 h; response scale: percent change from vehicle, -100% = no light. Potency, µM (top dose mostly 57.5 µM), for inactives: at the top dose activity change, positive = activation, actives largely listed as activators. actives 0.24% (n = 48,000). AID 1508624; further: potency means the concentration at half of the fitted maximal effect; nearly all actives have a fitted effect of over 55% in size
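HEK293 luciferase promoter-reporter cells (2,500/well) plated 24 h, then compounds added at up to 57.5 uM final for 24 h at 37 °C. Firefly luminescence by Dual-Glo, normalized to vehicle (0%) and zero RLU (-100%).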
NLuc saturating – NanoLuc enzyme inhibition artifact for PMP22 screen; AID 1508638; actives 4% (n = 690); Secreted NLuc enzyme (filtered S16 cell medium), Nano-Glo luminescence; shares compounds with PMP22 txn; Potency, µM (series often up to 57.5 µM), inactives show at the top dose activity change, negative = inhibition, most hits filed as inhibitors; further: potency means the concentration at half of the fitted maximal effect; on the % scale 0 is the no-effect control and ±100 the full control effect
NLuc Km counter – NanoLuc inhibition at Km substrate, PMP22 artifact check; shares compounds with PMP22 txn; secreted NLuc enzyme, coelenterazine luminescence, Km conditions; Potency, µM (series often up to 57.5 µM), for inactives: top-dose activity change, negative = inhibition, most hits filed as inhibitors; actives 5% (n = 690); AID 1508639; further: potency means the concentration at half of the fitted maximal effect; on the % scale 0 is the no-effect control and ±100 the full control effect
FLuc counter – counter-screen for PMP22 expression modulators: firefly luciferase inhibition | shares compounds with PMP22 txn | purified P. pyralis FLuc, luminescence, 10 min | Potency, µM (highest dose often 57.5 µM), for the others: top-dose activity, negative = inhibition, usual class: inhibitors | 690 tested, under 10 active | AID 1508640; further: % of control where 0% means no effect
Target sequence (P08659 whole entry, looked up): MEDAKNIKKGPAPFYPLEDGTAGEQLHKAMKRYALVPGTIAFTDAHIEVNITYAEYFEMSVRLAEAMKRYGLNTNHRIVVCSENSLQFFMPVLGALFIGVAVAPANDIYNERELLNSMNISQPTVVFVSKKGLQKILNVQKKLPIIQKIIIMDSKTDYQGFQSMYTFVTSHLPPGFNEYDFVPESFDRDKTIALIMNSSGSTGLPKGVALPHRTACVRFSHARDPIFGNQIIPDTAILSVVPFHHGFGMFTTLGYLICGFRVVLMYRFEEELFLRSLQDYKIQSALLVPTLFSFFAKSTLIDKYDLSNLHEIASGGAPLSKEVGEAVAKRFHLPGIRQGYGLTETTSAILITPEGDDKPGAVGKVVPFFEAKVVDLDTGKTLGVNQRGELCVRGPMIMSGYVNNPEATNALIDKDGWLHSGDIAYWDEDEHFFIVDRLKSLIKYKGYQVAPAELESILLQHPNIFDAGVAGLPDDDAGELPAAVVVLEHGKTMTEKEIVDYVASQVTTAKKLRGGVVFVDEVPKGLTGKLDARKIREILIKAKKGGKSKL
S16 F2sN tox cnf – confirmation of cytotoxicity in S16 Pmp22-F2sN Schwann cells (luciferase reporters placed in the Pmp22 gene); shares compounds with PMP22 txn; S16 Schwann cells viability, CellTiter-Glo ATP luminescence, 24 h; Potency, µM (titrated, usually from 57.5 µM), inactives show at the highest dose activity change, negative = viability loss, most hits filed as cytotoxic; actives 7% (n = 690); AID 1508641; further: potency means the concentration at half of the fitted maximal effect; on the % scale 0 is the no-effect control and ±100 the full control effect
PMP22 txn cnf – confirmation of modulators of PMP22 gene transcription in S16 cells | shares compounds with PMP22 txn | S16 Schwann cells Pmp22-F2sN, dual luciferase, 24 h | Potency, µM (series often up to 57.5 µM), inactives show at the top dose activity change, negative = inhibition, hits mostly inhibitors | actives 22% (n = 690) | AID 1508646; active means clear falling dose curves in both reporters; inconclusive means both reporters move, but less clearly or upward; inactive means either reporter flat; the % is the FLuc reporter signal; further: potency means the concentration at half of the fitted maximal effect
PMP22 HiBiT cnf – rat PMP22 protein level modulation, confirmatory | shares compounds with PMP22 txn | S16 Schwann cells Pmp22-HiBiT, luminescence, 48 h | Potency, µM (top dose mostly 27.9 µM), for inactives: at the top dose activity change, negative = inhibition, hits mostly inhibitors | 95 tested, under 10 active
Target sequence (P25094 whole entry, looked up): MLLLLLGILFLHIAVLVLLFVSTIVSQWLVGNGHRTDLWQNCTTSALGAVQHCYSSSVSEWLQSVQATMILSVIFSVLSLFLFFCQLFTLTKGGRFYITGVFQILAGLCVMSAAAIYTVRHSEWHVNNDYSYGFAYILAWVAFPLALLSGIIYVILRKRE
Active calls of the source: *; i = inactive; ? = inconclusive; . = no result given; [ ] = another dose, or the depositor's remark. Unless noted, the call rests on the fitted dose curve; in most records, active means well fitted curve in the direction sought with a large enough effect; inconclusive means small, poorly fitted or top-dose-only effect, or another doubt; inactive means no such curve, though single readings can be large; an effect the other way counts as inactive or inconclusive.

SMILES | S16 viability | SKOV3 invasion | PMP22 txn | mTORC1 inh | HTT prom inh | HTT-AS act | NLuc saturating | NLuc Km counter | FLuc counter | S16 F2sN tox cnf | PMP22 txn cnf | others
CC1(C)CC(=O)c2c(C(F)(F)F)nn(-c3ccc(C(N)=O)c(NC4CCC(OC(=O)CN)CC4)c3)c2C1 (centres undefined) | . | 18% | . | . | ? | -61% | . | . | . | . | .
Clc1cccc(-c2noc3ncnc(NC4CCCCC4)c23)c1 | -19% | -1% | ? | -13% | ? | -31% | -12% | 2% | -11% | -16% | 8.2µM* | PMP22 HiBiT cnf=-6%
COc1cc(NC(=O)N2CCC(CN3CCOCC3)CC2)cc(OC)c1OC | 14% | -7% | -46% | -8% | -16% | -1% | -7% | 1% | -6% | 2% | 7%
Cc1cc(C)c(NC(=O)Cn2c(=O)n(Cc3ccco3)c(=O)c3ccc(C(=O)NC4CCCC4)cc32)c(C)c1 | 14% | -7% | 5µM* | -7% | -8% | -7% | -13% | 8% | -17% | 22µM* | 12µM* | PMP22 HiBiT cnf=17%
CCOC(=O)c1c(S(=O)(=O)N2CCCC(C(=O)N3CCN(c4cccc(C)c4C)CC3)C2)c(C)n(C)c1C (centres undefined) | -21% | i | 17µM* | -2% | ? | -22% | ? | ? | 4% | -8% | -23%
CC(C)c1ccc(S(=O)(=O)c2cnc(SCC(=O)Nc3ccc(F)cc3F)nc2N)cc1 | 25% | -7% | ? | -1% | ? | -30% | . | . | . | . | .
CCc1ccccc1NC(=O)Cn1c(=O)n(Cc2ccc3c(c2)OCO3)c(=O)c2ccc(C(=O)NC3CCCCC3)cc21 | 12% | -11% | 12µM* | 0% | -12% | -11% | 1% | 5% | 4% | -29% | 11µM*
CC(C)c1ccc(NC(=O)N2CCN(c3ccc(Cl)c(Cl)c3)CC2)cc1 | -16% | -23% | 11µM* | -18% | 32µM* | -42% | ? | ? | -18% | -14% | ?
O=C1CC2(CCCC2)CC(=O)N1 | . | . | . | . | 12% | 0% | . | . | . | . | .
Cc1[nH]c(C=C2C(=O)Nc3ccc(S(=O)(=O)Cc4c(Cl)cccc4Cl)cc32)c(C)c1C(=O)N1CCC[C@H]1CN1CCCC1 | . | 5% | . | . | -2% | -4% | . | . | . | . | .
Cc1cccc(CCNc2ncnc3onc(-c4ccc(Cl)cc4)c23)c1 | -19% | i | 19µM* | 1% | ? | -41% | -1% | -1% | -6% | ? | ?
O=C(CSc1nc2c([nH]c3ccccc32)c(=O)n1-c1cccc(Cl)c1)c1ccccc1 | 5% | i | 14µM* | -4% | -18% | -15% | -2% | 1% | -3% | -15% | 12µM* | PMP22 HiBiT cnf=?
CN(C)CCNC(=O)c1ccc(-n2c(-c3ccccc3)cc3c2CCCC3)cc1 | 26% | i | 20µM* | ? | -5% | -4% | -1% | -1% | -8% | ? | ?
COc1cc(OC)c(OC)cc1CN1CCc2nc(N3CCN(c4ccccc4F)CC3)ncc2C1 | -10% | -1% | ? | 0% | ? | -44% | -9% | 3% | -2% | -1% | ?
Cc1ccc(CN2C(=O)C(O)(c3c(C)[nH]c4ccccc34)c3ccccc32)cc1 (centres undefined) | 5% | i | 8.2µM* | ? | -15% | -20% | ? | ? | 3% | 8% | 17µM* | PMP22 HiBiT cnf=-9%
Cc1ccc(C)c(NC(=O)Cn2c(=O)n(Cc3ccco3)c(=O)c3ccc(C(=O)NC4CCCC4)cc32)c1 | 2% | -2% | ? | ? | -10% | -29% | . | . | . | . | .
CC1=Nc2cc(C(=O)NCCc3ccc(Cl)cc3)ccc2Sc2c(C)ccc(C)c21 | -7% | i | 7.8µM* | -11% | ? | -42% | -5% | 4% | 2% | ? | ?
Cc1ccc(CNC(=O)c2cn(C)c3ccc(S(=O)(=O)N(C)C4CCCCC4)cc3c2=O)cc1 | 1% | i | -25% | -3% | -12%[11.5 µM] | -5% | . | . | . | . | .
CCOc1ccc(CCNC(=O)c2ccc(Nc3nc4ccccc4n4nnnc34)cc2)cc1OCC | -27% | -28% | ? | -1% | 1% | -5% | . | . | . | . | .
COc1cc2c(cc1OC)C(COc1ccc3c(C)cc(=O)oc3c1)N(C(=O)c1ccc(C)cc1)CC2 (centres undefined) | ? | 10% | ? | -9% | -29% | -18% | -11% | 1% | 2% | 0% | ?
CCOC(=O)c1sc2ccccc2c1S(=O)(=O)N1CCN(c2cccc(OC)c2)CC1 | ? | ? | 6.3µM* | ? | -11% | -44% | -14% | -1% | 6% | 0% | -29%
Cc1noc(/C=C/c2ccco2)c1S(=O)(=O)N1CCC(C(=O)Nc2ccc(F)c(Cl)c2)CC1 | ? | i | 12µM* | -11% | 32µM* | -45% | -11% | 2% | 3% | -7% | -29%
NS(=O)(=O)c1ccc(Nc2nc(OCC3CCCCC3)c3[nH]cnc3n2)cc1 | . | 41% | . | . | -16% | 2% | . | . | . | . | .
